Hits are enriched below; roughly 3.1% of the tested compounds scored in any of these assays.
Anthrax LF prot = inhibitors of Bacillus anthracis lethal factor protease | multiplex microsphere protease cleavage assay, LF | P15917 | inhibition, % at 10 µM | AID 588501 | actives 0.12% (n = 360,000)
Target sequence (P15917 whole entry, looked up): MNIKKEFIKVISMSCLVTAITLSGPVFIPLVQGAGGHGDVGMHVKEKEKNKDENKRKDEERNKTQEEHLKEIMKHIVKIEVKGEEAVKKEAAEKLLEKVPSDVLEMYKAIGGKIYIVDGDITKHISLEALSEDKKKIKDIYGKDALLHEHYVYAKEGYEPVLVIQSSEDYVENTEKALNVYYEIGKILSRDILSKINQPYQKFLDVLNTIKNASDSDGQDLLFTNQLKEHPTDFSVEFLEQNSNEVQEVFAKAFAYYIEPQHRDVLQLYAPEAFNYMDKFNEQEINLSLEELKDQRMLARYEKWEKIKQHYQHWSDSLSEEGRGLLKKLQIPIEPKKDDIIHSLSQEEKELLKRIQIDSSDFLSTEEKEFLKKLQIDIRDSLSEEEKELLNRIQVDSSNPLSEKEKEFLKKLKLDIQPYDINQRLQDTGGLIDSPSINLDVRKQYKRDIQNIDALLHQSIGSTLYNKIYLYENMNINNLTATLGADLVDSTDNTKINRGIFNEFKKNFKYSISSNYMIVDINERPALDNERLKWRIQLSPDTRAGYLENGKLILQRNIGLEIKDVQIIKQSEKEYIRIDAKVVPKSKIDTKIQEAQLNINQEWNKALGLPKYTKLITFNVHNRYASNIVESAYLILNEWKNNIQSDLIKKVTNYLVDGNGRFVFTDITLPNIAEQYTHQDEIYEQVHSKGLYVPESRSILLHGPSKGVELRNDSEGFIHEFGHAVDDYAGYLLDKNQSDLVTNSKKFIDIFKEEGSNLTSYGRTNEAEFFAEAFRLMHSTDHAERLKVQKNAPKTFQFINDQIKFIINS
BoNT F protease = inhibitors of Botulinum neurotoxin F light chain protease. AID 588497. actives 0.22% (n = 360,000). inhibition, % at 10 µM. Multiplex microsphere protease cleavage assay, flow cytometry; in the data active = inhibition above about 35%, passing the limit was not always enough; inconclusive = no clear call, values can overlap the other calls
SSB-PriA inh = blocks PriA binding to SSB C-terminal tail; AlphaScreen SSBct-PriA binding, biotinylated peptide; inhibition, % at 33 µM; AID 1272365; actives 0.6% (n = 430,000); in the data active = inhibition mostly above about 37%, no sharp cut-off; inactive = mostly below about 20%
BoNT A protease = blocks Botulinum neurotoxin A light chain protease; multiplex microsphere protease substrate cleavage, flow cytometry; inhibition, % at 10 µM; actives 0.17% (n = 360,000); AID 588499
Bead autofluor = counter-screen for toxin protease inhibitors: compound fluorescence; actives 3.1% (n = 360,000); compound autofluorescence counterscreen, microsphere flow cytometry; stronger effect = higher value; fluorescence intensity (test concentration not listed); AID 624483; in the data active = fluorescence intensity above about 16000; inconclusive = no clear call, values can overlap the other calls
Hits are given with their value; n = inactive; u = inconclusive; x = no result given; ! = not active in a repeat. Rule as the data show it, unless noted: active = inhibition above about 30%; inconclusive = no clear call, values can overlap the other calls; inactive = below that.

SMILES	Anthrax LF prot	BoNT F protease	SSB-PriA inh	BoNT A protease	Bead autofluor
CS(=O)(=O)c1ccc(Nc2nc(CC(=O)NCCC3=CCCCC3)cs2)cc1	x	x	n	x	x
O=C(CCCc1ccccc1)NCCn1ncc2c(N3CCN(c4ncccn4)CC3)ncnc21	x	x	n	x	x
COC1CCN(c2ccc(C(=O)Nc3ccc(F)c(Cl)c3)cc2)C1 (stereo not given)	x	x	n	x	x
COC(=O)c1ccc(Cl)c(NC(=O)CN(c2ccc3c(c2)OCO3)S(C)(=O)=O)c1	n	n	n	n	20796
Cn1nnnc1SCc1ccc(O)c2ncccc12	x	x	124.5	x	x
COc1cc(NC(=O)Nc2cccc(C(C)=O)c2)cc(OC)c1OC	n	n	n	n	21687
O=C(NCCc1ccc(N2CCCC2)cc1)C(=O)NCCN1CCOCC1	x	x	n	x	x
COC(=O)c1ccc(C(=O)N2CCS[C@H](c3ccccc3C)CC2)cc1	x	x	n	x	x
CC(C)[C@H](NC(=O)NCCc1ccc(Cl)cc1)C(=O)O	n	n	n	u	17382
Cn1c(=O)c(C(=O)Nc2ccc(S(N)(=O)=O)cc2)cc2cccnc21	x	x	n	x	x
COc1ccc(OC)c(C(=O)Nc2nc(-c3ccccn3)cs2)c1	x	x	n	x	x
NC(=O)c1ccc(NC(=O)Cn2nc(-c3ccccc3)c3sc(N4CCOCC4)nc3c2=O)cc1	x	x	n	x	x
Cc1cccc(-n2ncc3c(N(C)Cc4ccccc4)ncnc32)c1	n	n	104.2	n	n
Cn1cnnc1SCc1cc(=O)c(OCC(=O)Nc2ccc(Cl)c(Cl)c2)co1	x	x	n	x	x
Cn1nc(CNS(=O)(=O)Cc2cc(F)ccc2F)cc1C1CC1	x	x	n	x	x
Cc1oc(-c2cccc(Cl)c2)nc1CN1CCC(C(=O)NCc2cccnc2)CC1	n	n	n	n	22980
CC(C)Sc1nc(C(F)(F)F)cc(=O)n1-c1ccccc1	n	n	n	u	20162
CCC(=NCCCN1CCOCC1)c1c(O)n(Cc2ccccc2)c(=O)[nH]c1=O	n	n	n	n	19516
O=C(COc1ccccc1F)Nc1ccc2c(c1)N(C(=O)C1CCCO1)CC2 (stereo not given)	x	x	n	x	x
COc1cccc2sc(OC3CN(C(=O)c4csc(-c5ccccc5)n4)C3)nc12	x	x	n	x	x
CC(C)c1ccc(N2C(=O)C(Cl)=C(N3CCOCC3)C2=O)cc1	n	n	n	n	n
O=[N+]([O-])c1ccc(Cl)c(/C=N/NC(=S)Nc2ccccc2)c1	n	n	x	u	16957
CCOC(=O)C1=C(C)NC2=C(C1c1ccc([N+](=O)[O-])cc1)S(=O)(=O)c1ccccc12 (stereo not given)	n	n	n	u	17917
COc1cccc(N2CCN(C(=S)NCc3ccco3)CC2)c1	n	n	n	n	16347
NC1=NC2(CCCCC2)N(c2cccc(Cl)c2)C(N)=N1	n	n	n	n	16971
SMILES	Anthrax LF prot	BoNT F protease	SSB-PriA inh	BoNT A protease	Bead autofluor
O=C(Nc1nnc(C2CCC2)s1)c1ccccn1	x	x	102	x	x
Cn1cnc(S(=O)(=O)Nc2ccccc2-c2cn3ccsc3n2)c1	x	x	n	x	x
O=C(NCC(=O)N1CCOC(c2ccccc2)C1)c1cccs1 (stereo not given)	x	x	n	x	x
O=C(NC1CCCCC1)C1CCN(c2ncccn2)CC1	n	n	n	n	n
N#C/C(C(=O)c1c[nH]c2ccccc12)=C1\SCC(=O)N1c1ccccc1	x	x	n	x	x
CC(=O)N(Cc1ccco1)C1(C(=O)NC2CCCC2)CCCCC1	n	n	n	n	n
O=C1C(=C2CCCCC2)SC(=S)N1Cc1ccco1	n	n	n	u	23926
FC(F)(F)c1ccccc1CN1CCN(Cc2ccccc2)CC1	n	n	n	n	n
O=C(NCc1cccnc1)c1cc2cc([N+](=O)[O-])ccc2oc1=O	x	x	n	x	x
Cc1onc(-c2ccccc2Cl)c1C(=O)NCCN1Cc2ccccc2C1=O	n	n	47	n	n
C=C(C)CSc1nc2nc(C)c(Br)cc2[nH]1	n	n	x	n	22023
Cc1nn(-c2ccccc2)c(C)c1C=NNc1nc2ccccc2[nH]1	x	x	56	x	x
CCSc1ncnc2c1oc1ccccc12	n	n	n	n	16868
CC(C)CCNC(=S)NC1CCCC1	n	n	n	n	20284
CCOc1ccc(C(=O)NCCc2cnc[nH]2)cc1	n	49.9	n	n	n
Cc1cc(/C=C(/C#N)c2nc3ccccc3[nH]2)c(C)n1-c1cc(C(=O)O)cc(C(=O)O)c1	n	n	n	n	n
Cc1cc(NC(=O)c2ccc(C(=O)c3ccccc3)cc2)n(C)n1	x	x	n	x	x
Cc1ccsc1C(=O)OCC(=O)Nc1cccc(S(=O)(=O)N2CCOCC2)c1	n	n	n	n	n
C[C@H](Oc1ccccc1)C(=O)NCCn1ccnc1-c1ncccn1	x	x	93	x	x
COc1cnc(-c2ccccn2)nc1N1CCOCC1	x	x	156	x	x
c1csc(OC2CNC2)n1	x	x	n	x	x
Cc1ccc([N+](=O)[O-])cc1NC=C1CCCCC1=O	x	x	n	x	x
COC(=O)CSc1nc2nc(C)c(Br)cc2[nH]1	n	n	n	n	n
C(=N\Nc1nc2ccccc2[nH]1)/c1c[nH]c2ccccc12	n	n	x	n	n
Cc1cc(NS(=O)(=O)c2ccc(NC(=O)COc3ccccc3C(C)C)cc2)no1	n	n	n	n	n
SMILES	Anthrax LF prot	BoNT F protease	SSB-PriA inh	BoNT A protease	Bead autofluor
Cc1ccnc2nc(C(=O)Nc3nc(-c4ccccc4Cl)cs3)nn12	x	x	n	x	x
O=C(Nc1nnc(C2CCCO2)s1)c1cccs1 (stereo not given)	n	n	n	n	n
O=C(CCSCCc1ccccn1)Nc1ccc(Br)cn1	n	n	n	n	23488
COc1ccc(OC)c(C(=O)Nc2ncc(S(=O)(=O)c3ccc([N+](=O)[O-])cc3)s2)c1	x	x	n	x	x
Cc1c(C(=O)Nc2cccc([N+](=O)[O-])c2)csc1-c1ccccc1	n	n	n	n	16284
COc1ccc(Cn2c(CCC(=O)Nc3ccc(CC#N)cc3)nc3cccnc32)cc1	n	n	n	n	22433
N#Cc1nc(COc2ccc(Cl)cc2Cl)oc1N1CCOCC1	n	n	56	n	n
COc1ccc(CCNC(=O)N2CCN(CC(O)C3CC3)CC2)cc1 (stereo not given)	x	x	n	x	x
CN(C)CCNC(=S)Nc1cccc(Cl)c1	n	n	n	n	23002
Cc1nccn1-c1ncc(NC(=O)COc2ccc(-n3cccn3)nn2)cn1	x	x	n	x	x
c1ccc(-c2nc(-c3ccco3)cs2)nc1	n	n	n	n	22107
Cc1cc(/C=C2\Sc3ccccc3N2C)cc(C)[n+]1CC1CCCO1 (stereo not given)	n	n	x	42	n
O=C(NCCOCCONC(=O)Nc1ccccc1Cl)Nc1ccccc1Cl	x	x	n	x	x
Cc1cccc(-n2ncc3c(=O)n4c(nc32)SCC4CC(=O)N2CCCC2)c1 (stereo not given)	x	x	n	x	x
CC(=NCC1CCCO1)c1c(O)n(C)c(=O)n(C)c1=O (stereo not given)	n	n	n	n	20914

Assay outcomes deposited in PubChem by several laboratories.
